The text below walks through data of PubChem BioAssay (EPA / NIEHS).

SMILES strings stand for the structures. “And” between values parts separate entries of the source, which are not always exact repeats. Equal values may be shown once. Inconclusive results are not listed. The source made the active and inactive calls. Rule for the calls, unless noted: active = hit-call score of the fitted dose curve at least 0.9, where 1 is the maximum; inactive = score below 0.9.

The subject of assay [1] is DIO2 (gene 1734). The assay is described as follows: CCTE_GLTED_hDIO2: CCTE's human Deiodinase 2 (DIO2) Inhibition Assay, Great Lakes Toxicology and Ecology Division (GLTED) Lab (AID 2284050; active = hit-call score of the fitted dose curve at least 0.9, where 1 is the maximum). An outline of the steps: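 Cell-free human DIO2 enzyme was incubated with test chemical for 3 h; iodide liberated from substrate was then quantified by the Sandell-Kolthoff reaction (absorbance), run in triplicate. Loss of signal versus DMSO baseline indicated inhibition.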

In assay [2] the test system is DIO3 (gene 1735). The assay is described as follows: CCTE_GLTED_hDIO3: CCTE's human Deiodinase 3 (DIO3) Inhibition Assay, Great Lakes Toxicology and Ecology Division (GLTED) Lab (AID 2284055; active = hit-call score of the fitted dose curve at least 0.9, where 1 is the maximum;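 for AC50: potency is for inhibition seen as loss of released iodide signal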). An outline of the steps: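 Cell-free assay with human DIO3 enzyme produced by adenovirus expression; enzyme incubated with test chemical for 3 hours. Liberated iodide then measured by Sandell-Kolthoff absorbance; loss of signal versus DMSO baseline indicates inhibition, run in triplicate.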

A short description of assay [3]: CCTE_Shafer_MEA_dev_burst_rate: CCTE's Neural Network Formation Assay for Burst Rate, Shafer Lab (AID 2284042).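 For AC50: potency for loss of burst rate below DMSO control.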 The procedure, abridged:
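Rat primary cortical cultures on PEI/laminin MEA; compound from plating, re-dosed at DIV 5, 9 media change. Single-electrode bursts/recording length, well mean of active electrodes; AUC over DIV 5–12 recordings; loss-of-signal vs DMSO.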

The nature of assay [4]: CCTE_Shafer_MEA_dev_bursting_electrodes_number: CCTE's Neural Network Formation Assay for Number of Bursting Electrodes, Shafer Lab (AID 2284043; active = hit-call score of the fitted dose curve at least 0.9, where 1 is the maximum;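 for AC50: potency is for loss of bursting electrodes relative to DMSO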). The procedure, abridged: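 Primary rat cortical neurons were cultured on PEI-coated 48-well MEA plates (16 electrodes/well) and exposed from plating through day 12, with compound renewed at feeds on DIV 5 and 9. Electrodes bursting ≥1 per 2 min were counted on DIV 5, 7, 9, 12; trapezoidal AUC taken.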

The nature of assay [5]: CCTE_Shafer_MEA_dev_per_burst_interspike_interval: CCTE's Neural Network Formation Assay for Burst Interspike Interval, Shafer Lab (AID 2284044).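 For AC50: potency for a decrease of within-burst interspike interval below DMSO level.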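 Note: mean spike spacing inside bursts as AUC over recordings on days 5 7 9 12.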 An outline of the steps: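 Rat cortical primary cultures, 16 electrodes/well; compound from plating, renewed with full media change DIV 5 and 9. Spikes via adaptive detector; per-burst ISI well-mean over active bursting electrodes; AUC of DIV 5/7/9/12 recordings; loss-direction fit vs DMSO.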

Assay [6] can be described thus: CCTE_Shafer_MEA_dev_burst_duration_mean: CCTE's Neural Network Formation Assay for Mean Burst Duration, Shafer Lab (AID 2284045).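 For AC50: curve fitted for loss meaning shorter burst duration than DMSO.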 The procedure, abridged:
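Primary rat cortical neurons on PEI-coated 16-electrode MEA wells, exposed from plating through day 12 with compound renewed at DIV 5 and 9; spontaneous activity recorded days 5, 7, 9, 12. Well-mean burst duration collapsed as trapezoidal AUC, fitted for loss versus DMSO.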

Assay [7] can be described thus: CCTE_Shafer_MEA_dev_interburst_interval_mean: CCTE's Neural Network Formation Assay for Mean Interburst Interval, Shafer Lab (AID 2284046).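 Note: well-mean interburst interval of bursting electrodes as AUC over four recording days; curve fitted for decrease in interburst interval relative to DMSO.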 The procedure, abridged:
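Rat cortical neurons, 1.5 x 10^5 cells/well, 48-well MEA; compound from day 0 through DIV 12, media and treatment renewed DIV 5/9. Recordings DIV 5, 7, 9, 12; well-mean interburst interval → trapezoidal AUC, loss direction vs DMSO.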

The nature of assay [8]: CCTE_Shafer_MEA_dev_inter_network_spike_interval_mean: CCTE's Neural Network Formation Assay for Mean Inter-network Spike Interval, Shafer Lab (AID 2284047). The procedure, abridged: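 Primary rat cortical neurons on PEI-coated 48-well MEAs (16 electrodes/well) were exposed from plating day 0 to DIV 12, with dosing renewed at DIV 5 and 9. Recordings at DIV 5, 7, 9, 12 were collapsed by trapezoidal AUC, loss-of-signal fit vs DMSO.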

Assay [9] is described as follows: CCTE_Shafer_MEA_dev_network_spike_number: CCTE's Neural Network Formation Assay for Number of Network Spikes, Shafer Lab (AID 2284048).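 For AC50: fit as a loss of signal meaning fewer network spikes than DMSO.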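 Note: synchronized bursts across electrodes counted on days 5 7 9 12 and integrated as AUC.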 An outline of the steps: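 Primary rat cortical neurons were seeded at 1.5 x 10^5 cells/well on PEI-coated 16-electrode MEA wells with laminin, exposed from plating day 0, compound renewed at DIV 5 and 9. Network spikes were recorded on days 5, 7, 9, 12 and summarized as trapezoidal AUC versus DMSO.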

The nature of assay [10]: CCTE_Shafer_MEA_dev_network_spike_peak: CCTE's Neural Network Formation Assay for Mean Number of Electrodes in Network Spike, Shafer Lab (AID 2284049).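 For AC50: fitted for loss of signal meaning fewer electrodes in network spikes than DMSO.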 An outline of the steps:
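Continuous 12-day exposure of rat cortical cultures, starting at plating, on MEA plates. Endpoint: electrodes participating in network-spike peaks, AUC across DIV 5–12, DMSO as negative control.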

The nature of assay [11]: CCTE_Shafer_MEA_dev_spike_duration_mean: CCTE's Neural Network Formation Assay for Mean Spike Duration, Shafer Lab (AID 2284051).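 For AC50: potency for a decrease in mean network spike duration versus DMSO.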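 Note: mean network spike duration pooled as area under curve over DIV 5 to 12 recordings.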 The procedure, abridged: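 Rat cortical primary cultures, 48-well MEA (16 electrodes/well); compound from plating, renewed DIV 5, 9. Network spike duration (AxIS adaptive detector) recorded DIV 5/7/9/12, combined as trapezoidal AUC; loss direction vs DMSO.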

Assay [12] in a line: CCTE_Shafer_MEA_dev_network_spike_duration_std: CCTE's Neural Network Formation Assay for Standard Deviation of Network Spike Duration, Shafer Lab (AID 2284052).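 Note: area under curve of spike duration SD across recording days 5 to 12; hits are decreases in network spike duration SD versus DMSO vehicle.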 The procedure, abridged:
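Rat cortical cultures, 1.5 x 10^5 cells/well, exposed continuously from plating to DIV 12 with media/compound renewal at DIV 5, 9. Spontaneous activity recorded DIV 5/7/9/12, AxIS adaptive spike detector; AUC across days; negative direction vs DMSO.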

The nature of assay [13]: CCTE_Shafer_MEA_dev_per_network_spike_spike_number_mean: CCTE's Neural Network Formation Assay for Mean Number of Spikes in a Network Spike, Shafer Lab (AID 2284053).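 For AC50: fitted as decrease in spikes per network spike relative to DMSO.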 An outline of the steps: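 Rat cortical primary cultures on 48-well MEA; compound from day 0, re-dosed with full media change DIV 5, 9. Recorded DIV 5, 7, 9, 12; spikes in 0.05 s window at network-spike peak ÷ total network spikes; AUC; loss vs DMSO.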

The nature of assay [14]: CCTE_Shafer_MEA_dev_per_network_spike_spike_percent: CCTE's Neural Network Formation Assay for Percent of Spikes in a Network Spike, Shafer Lab (AID 2284054). An outline of the steps:
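Primary rat cortical neurons on 16-electrode MEA wells (PEI-coated, laminin at plating), exposed from day 0 with renewal at DIV 5 and 9; spikes within 0.05 s of network-spike peaks over total spikes, AUC across days 5, 7, 9, 12.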

The nature of assay [15]: CCTE_Shafer_MEA_dev_LDH: CCTE's Lactate Dehydrogenase Assay for Cytotoxicity in the Neural Network Formation Assay, Shafer Lab (AID 2284068; active = hit-call score of the fitted dose curve at least 0.9, where 1 is the maximum;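 note: exposure for twelve days from plating with re-dosing on DIV 5 and 9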). An outline of the steps:
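Rat cortical primary neurons, MEA culture; dosing day 0–12, full medium plus compound exchange DIV 5, 9. Read-out: LDH enzyme activity, spectrophotometric. DMSO = negative control/baseline; signal loss → cytotoxicity.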

Assay [16] is described as follows: CCTE_Shafer_MEA_acute_AB: CCTE's Alamar Blue Assay for Cytotoxicity in the Neural Acute Assay, Shafer Lab (AID 2284069; active = hit-call score of the fitted dose curve at least 0.9, where 1 is the maximum;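 note: active compounds lower the viability signal compared with DMSO wells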). An outline of the steps: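 Read-out: resazurin fluorescence (ex 544, em 590 nm) after CTB reagent at 1:6 dilution in fresh media. Cells: primary rat cortical neuron networks, DIV 13 or 15, chemically exposed on MEA plates; DMSO as negative control/baseline.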
(In general: Resazurin is reduced to fluorescent resorufin, in cell work by metabolically active cells.)

Assay [17] in a line: CCTE_Shafer_MEA_dev_AB: CCTE's Alamar Blue Assay for Cytotoxicity in the Neural Network Formation Assay, Shafer Lab (AID 2284083; active = hit-call score of the fitted dose curve at least 0.9, where 1 is the maximum;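 note: resazurin reduction fluorescence as viability of cultured neurons; twelve days of exposure from plating with re-dosing on DIV 5 and 9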). The procedure, abridged:
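Rat cortical primary cultures, 1.5 x 10^5 cells/well on MEA; continuous compound exposure over 12 days of network development, re-dosed with full medium change DIV 5 and 9. Alamar Blue fluorescence; loss of signal = cytotoxicity vs DMSO baseline.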

The nature of assay [18]: UKN5_HCS_SBAD2_cell_viability: Viability Assessment in the University of Konstanz (UKN) Leist Lab Neurite Outgrowth Assay in human iPSC-derived immature Dorsal Root Ganglia Neurons (UKN5) (AID 2284056). The procedure, abridged: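 iPSC-derived immature peripheral neurons (SBAD2) seeded on Matrigel with CHIR99021, SU5402 and DAPT, dosed 1 h later for 24 h. Viability from Hoechst H-33342 and calcein-AM live staining, high-content imaging; bidirectional fit versus DMSO.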

The nature of assay [19]: UKN5_HCS_SBAD2_neurite_outgrowth: University of Konstanz (UKN) Leist Lab Neurite Outgrowth Assay in human iPSC-derived immature Dorsal Root Ganglia Neurons (UKN5) (AID 2284070). The following applies: actives raise or lower the signal. The procedure, abridged: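 Human iPSC-derived immature DRG neurons (SBAD2) on Matrigel with CHIR99021 (1.5 uM), SU5402 (5 uM), DAPT (5 uM); compounds added 1 h post-seeding for 24 h. Calcein-AM neurite area imaged; bidirectional fit vs DMSO.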

In the case of `CC12CC1(C)C(=O)N(c1cc(Cl)cc(Cl)c1)C2=O` (stereo not given), the call in assay [1] and in [2] was inactive.
Take `ClC1(Cl)C2(Cl)C3(Cl)C4(Cl)C(Cl)(Cl)C5(Cl)C3(Cl)C1(Cl)C5(Cl)C24Cl` (stereo not given): the AC50 in assay [3] is 2640 nM (active); in [4], 1620 nM (active); in assay [5], 1580 nM (active); in assay [7], 3370 nM (active); in assay [9], 888 nM (active); in assay [10], 2320 nM (active). Further, the AC50 was 2350 nM (active) in assay [11]; 1030 nM (active) in assay [12]; 2680 nM (active) in assay [13]; 2320 nM (active) in assay [14]; 1920 nM (active) in assay [15]; 2830 nM (active) in [17]. Moreover, the call in assay [6], in assay [8] and in [16] was inactive.
Consider `CCCCCCCCc1ccc(O)cc1`, for which the concentration at half-maximal activity (AC50) in assay [1] is 151 µM (active); in assay [2], 19.9 µM (active). Also, the compound was classed as inactive in assay [16].
In the case of `O=C(O)C(F)(F)C(F)(F)C(F)(F)C(F)(F)C(F)(F)C(F)(F)C(F)(F)C(F)(F)C(F)(F)C(F)(F)F`, the call in assay [3], in assay [4], in [5], in assay [6], in [7] and in [8] was inactive. For the same compound, the result in [9], in assay [10], in assay [11], in assay [12], in assay [13] and in assay [14] was inactive. Also, the compound was classed as inactive in assay [15] and in assay [16]. The AC50 in assay [1] was 50 µM (active) and 53.2 µM (active); in assay [2] it was 19.9 µM (active) and 25.1 µM (active).
Take `C=C(C)C(=O)[O][Sn]([CH2]CCC)([CH2]CCC)[CH2]CCC`: the AC50 in assay [3] was 22.5 nM (active); in assay [4], 19.9 nM (active); in [5], 33.6 nM (active); in assay [6] it was 26.6 nM (active); in assay [7], 48.2 nM (active); in [9], 21.8 nM (active). The half-maximal activity concentration (AC50) in assay [10] is 39.4 nM (active); in assay [11], 31.2 nM (active); in [12], 13 nM (active); in assay [13], 30.1 nM (active); in [14], 1980 nM (active); in [18] it was 246 nM (active). Further, the concentration at half-maximal activity (AC50) in assay [15] was 1980 nM (active); in assay [16] it was 4690 nM (active); in assay [19] it was 127 nM (active); in assay [17], 91.5 nM (active). The outcome in assay [8] was inactive.
Take `C=CC(=O)OCCCCCC(C)C`: the AC50 is 21.1 µM (active) in [1] and 35.4 µM (active) in [2].

Usually AC50 stands for the concentration at which the activity in the assay is half-maximal.
